# This is part of a sample that, as a whole, favours compounds with a hit. Of some 83,000 tested, about 20% had one in any assay.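 For each line, cells grew in 96-well plates with the test compound present at a single concentration for 48 hours.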 Values without a mark were called inactive. Calls of active or inactive are those of the source. Rule for the calls: active = growth percent below 10; inactive = the rest.
# Experiments:
# Assay in all cases: NCI-60 one-dose screen, 48 h (100 = growth as untreated, 0 = no growth, -100 = all killed)
# Conditions in all cases: 10 µM unless noted
# [1] = tested on: EKVX NSCLC
# [2] = tested on: SN12C renal
# [3] = tested on: UO-31 renal
# [4] = tested on: TK-10 renal
# [5] = tested on: ACHN renal
# [6] = tested on: CAKI-1 renal
# [7] = tested on: A498 renal
# [8] = tested on: CCRF-CEM leukemia
# [9] = tested on: MOLT-4 leukemia
Compound,growth [1],growth [2],growth [3],growth [4],growth [5],growth [6],growth [7],growth [8],growth [9]
CNC(=O)Nc1ccc(Nc2cc(-c3ccc(-n4cccn4)cc3)[nH]n2)c(C)c1,109%,101%,85.4%,138%,109%,113%,129%,93.1%,91.1%
Cc1cccc(N2CCN(C3=C(Cl)C(=O)c4ncccc4C3=O)CC2)c1,104%,75.1%,18.3%,117%,-32.9% (active),52%,103%,4.71% (active),9.85% (active)
Cn1cc(-c2nnc(N)nc2-c2c[nH]c3ccc(F)cc23)c2cc(Br)ccc21,27.7%,38.1%,41.3%,61.5%,40.6%,28%,3.05% (active),-4.24% (active),-21.3% (active)
Cc1ccc2c(n1)C(=O)C(Cl)=C(Nc1cccc(C(=O)OC(C)(C)C)c1)C2=O,86.3%,94.1%,78.4%,120%,77%,77.7%,66.6%,10.6%,
CC1=C(C)C(=O)C(Nc2cccc(C(F)(F)F)c2)=C(Br)C1=O,72.9%,97.1%,79.1%,157%,72.3%,94.3%,86.4%,-0.578% (active),-6.02% (active)
O=c1nc(Nc2ccc([N+](=O)[O-])cc2O)sc2ccccc12,38%,34.5%,35.8%,,43.5%,33%,-7.49% (active),,31.1%
C#Cc1nc(C(=O)NCCCCCCC(=O)NO)cs1,53.5%,36.7%,-91.3% (active),-14.2% (active),-86.5% (active),-80.2% (active),-95.1% (active),-41.4% (active),-26.1% (active)
CCCCCN1C(=O)/C(=c2\sc3n(c2=O)C2C(NN=3)N(CC)C(=O)N2CC)c2cccc(C)c21 (stereo unspecified),56.2%,74.3%,62.7%,96.5%,43.9%,41.3%,12%,30.6%,53.1%
N#Cc1c(-c2cccs2)cc(-c2cnccn2)nc1SCC(=O)N/N=C/c1ccc(Cl)cc1,93.5%,104%,92.6%,130%,102%,90.8%,87.1%,87.6%,102%
CC(Nc1ncnc2ccc(-c3cnc4cnccn34)cc12)c1ccccc1 (stereo unspecified),30.4%,51.9%,15.7%,20.9%,22.8%,27.6%,65.3%,61.1%,37.5%
COc1cccc2c1[C@H](OC)[C@]13O[C@@]1(C2=O)[C@H](O)[C@H](C)[C@@](O)(C(=O)[C@@H]1O[C@H]1C)[C@@H]3O,-39.5% (active),-8.82% (active),-16.1% (active),-22.6% (active),1.83% (active),-23.4% (active),-82.4% (active),-20.3% (active),-39.8% (active)
O=C(COc1ccc(/C=C2\C(=O)Nc3ccc(Cl)cc32)cc1)Nc1ccc(Cl)cc1,74.9%,53%,50.8%,112%,33.3%,34.8%,72.4%,47.2%,55.5%
O=C(CSc1nc2ccccc2c(=O)n1-c1ccccc1)Nc1ccc(S(=O)(=O)Nc2nccs2)cc1,91.3%,63.8%,97.2%,112%,71.9%,59.1%,107%,34.8%,50.2%
CNC(=O)c1cc(N2CCc3cc(NC(=O)Nc4ccc(N5CCOCC5)c(C(F)(F)F)c4)ccc32)ccn1,59.6%,15%,16.9%,80.8%,26.3%,44.3%,60%,25.1%,22.9%
C#C[C@]1(O)CC[C@H]2[C@@H]3CC=C4c5sc(Nc6cc(C)cc(C)c6)nc5CC[C@]4(C)[C@H]3CC[C@@]21C,-3.54% (active),51.4%,8.23% (active),62.8%,34.3%,11%,-3.87% (active),10.7%,0.923% (active)
CCNC(=O)Oc1ccc(/C(=C(/C)c2ccc(OC)cc2)c2ccc(OCCN3CCCCCC3)cc2)cc1,69.7%,59.4%,0.828% (active),116%,61.3%,14.5%,54.8%,36.8%,17.2%
CS(=O)(=O)c1nccc(-c2c(-c3cccc(OCc4ccc(Cl)c(C(F)(F)F)c4)c3)nc3sccn23)n1,78.9%,74.7%,0.98% (active),112%,71.9%,73.7%,98.3%,13.2%,9.69% (active)
C/C(=C(\c1ccc(O)cc1)c1ccc(OCCN2CCCCCC2)cc1)c1ccc(Cl)cc1,-81.2% (active),-84.7% (active),-93.3% (active),,-88.2% (active),-97.3% (active),-91% (active),3.56% (active),-21.6% (active)
O=C(/C=C/c1csc(Br)n1)NO,37.5%,68.7%,15.5%,-9.31% (active),8.2% (active),15.9%,-5.59% (active),21.2%,9.51% (active)
CC1=C(SCC(=O)OCCCCCC(C)C)C(=O)c2ccccc2C1=O,82.5%,83%,62.9%,133%,85.7%,80.3%,107%,91.3%,79.4%
O=C(CCCCCCNC(=O)C(O)(O)C(F)(F)F)Nc1ncc(-c2ccccc2)s1,20.8%,2.31% (active),-27.9% (active),-10.3% (active),-53.1% (active),-40.4% (active),-41.8% (active),22.5%,5.09% (active)
O=C1Nc2ccccc2/C1=N\c1nnc(-c2ccccc2)o1,67.9%,104%,75.5%,224%,88.2%,88.2%,90.7%,96.2%,96.7%
N#Cc1c(-c2ccc(Br)cc2)cc(-c2c[nH]c3ccccc23)nc1N,51.6%,66.3%,43.6%,96.8%,57.4%,30.9%,63.7%,34.1%,41.4%
CCC1=Cc2c(OC)cccc2OC12C=Cc1c(OC)cccc1O2 (stereo unspecified),52.4%,42%,39.8%,101%,35.9%,28.4%,6.92% (active),16.2%,15.8%
O=c1oc2ccc(-c3ccc(F)cc3F)cc2c(=O)n1-c1ccc(Br)cc1F,73.5%,46.2%,84.5%,64.8%,80.5%,61.9%,37.4%,56.3%,57.8%
O=S(=O)(NCCCNc1nccc(-c2[nH]c(-c3ccccc3)nc2-c2ccc(F)c(O)c2)n1)c1ccc(C(F)(F)F)cc1,69.7%,67.7%,91.4%,95.7%,58.7%,40.5%,28.3%,4.62% (active),17.2%
CN1CCN(Cc2ccc(NC(=O)c3cncc(C#Cc4cnc5ccc(N)nn45)c3)cc2C(F)(F)F)CC1,37.1%,15.7%,96.3%,,27.7%,13.8%,67%,11.8%,7.21% (active)
CN(C)CCCOc1ccc(C(=C(c2ccccc2)C2CCCC2)c2ccc(OCCCN(C)C)cc2)cc1,-82.2% (active),-82.2% (active),-96.8% (active),-93% (active),-94.5% (active),-79.3% (active),-82.4% (active),-35.2% (active),-58% (active)
CCN(CC)c1ccc(/C=N/NC(=O)c2ccc(S(N)(=O)=O)cc2)cc1,23.6%,35.9%,13.3%,42.9%,14.6%,23%,44.3%,15.4%,14.2%

# From PubChem BioAssay (NCI)
